Laboratory results as given in ChEMBL document CHEMBL3433997, “St. Jude Leishmania screening dataset” (2016).

Assays:
Assay type in all cases: functional
[1] = target: Solute carrier family 2, facilitated glucose transporter member 1 (Homo sapiens) (UniProt P11166); experiment: ST_JUDE_LEISH: Cytotoxicity at 2uM final concentration against transgenic Leishmania Mexicana promastigotes LmGLUT1 that are glucose transport deficient and complemented with the human glucose transporter GLUT1. Activity is measured by DNA content using SYBR green in vitro
Solute carrier family 2, facilitated glucose transporter member 1 (Homo sapiens), sequence (P11166 whole entry): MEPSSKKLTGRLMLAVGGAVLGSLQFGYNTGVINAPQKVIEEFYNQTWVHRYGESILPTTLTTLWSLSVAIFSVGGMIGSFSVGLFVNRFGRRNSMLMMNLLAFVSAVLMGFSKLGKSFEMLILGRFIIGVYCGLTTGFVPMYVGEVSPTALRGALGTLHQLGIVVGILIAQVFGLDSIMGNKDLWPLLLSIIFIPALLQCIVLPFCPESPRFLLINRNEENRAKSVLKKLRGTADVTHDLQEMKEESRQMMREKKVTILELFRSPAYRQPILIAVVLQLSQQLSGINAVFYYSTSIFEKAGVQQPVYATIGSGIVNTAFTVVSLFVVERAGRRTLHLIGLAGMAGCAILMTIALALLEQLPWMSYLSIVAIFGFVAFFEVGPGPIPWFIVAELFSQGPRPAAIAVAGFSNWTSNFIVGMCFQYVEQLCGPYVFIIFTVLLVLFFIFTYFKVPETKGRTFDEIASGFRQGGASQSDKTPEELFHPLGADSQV

[2] = target: Hexose transporter 1 (Plasmodium falciparum) (UniProt O97467); experiment: ST_JUDE_LEISH: Cytotoxicity at 2uM final concentration against transgenic Leishmania Mexicana promastigotes LmPfHT that are glucose transport deficient and complemented with the Plasmodium falciparum hexose transporter. Activity is measured by DNA content using SYBR green in vitro
[3] = target: Glucose transporter (Leishmania mexicana) (UniProt O61059); experiment: ST_JUDE_LEISH: Cytotoxicity at 2uM final concentration against transgenic Leishmania Mexicana promastigotes LmGT2 that are glucose transport deficient and complemented with the L. Mexicana glucose transporter 2. Activity is measured by DNA content using SYBR green in vitro

Compound | inhibition [1] | inhibition [2] | inhibition [3]
Cc1cc(-c2cccc(CNCc3ccccc3)c2)ccc1S(=O)(=O)NCCN1CCCC1 | 6.02% | 8.53% | 5.69%
COc1ccc2c(NN=Cc3cccnc3)ccnc2c1 | 0.4% | 2.02% | -0.33%
COc1ccc(CCN2CCC(CN(C)Cc3cnn(-c4ccccc4)c3)CC2)cc1 | 4.24% | 6.13% | 7.63%
COc1cccc(-c2ccc3c(-c4ccc(F)cc4)cnc(N)c3c2)c1 | 5.2% | 4.32% | 2.91%
CCCCN1CCN(CCCNc2c3ccccc3nc3ccccc23)CC1 | 68% | 80% | 55.3%
COc1cccc(C(=O)NCCc2cccc(Cl)c2)c1Oc1ccccc1 | 1.18% | 2.48% | 1.65%
CCCCCCN1CCN(Cc2cccc(NC(=O)c3cccc(OCC)c3)c2)CC1 | 13.6% | 13.5% | 13.1%
CN1CCC(Oc2cc(NC(=O)Nc3ccc(-c4ccncc4)c(Cl)c3)ccc2Cl)CC1 | 16% | 13.7% | 9.26%
COc1cccc(NC(=O)c2cc(Br)cc(N3CCN(c4ccncc4)CC3)c2)c1 | 2.41% | 2.07% | 2.41%
N#CN1CC[C@H](CS(=O)(=O)c2cccc(Br)c2)C1 | 6.21% | 4.67% | 2.05%
COc1cc2nccc(Nc3cccc(Oc4ccccc4)c3)c2cc1OC | 12.8% | 14.4% | 9.3%
Oc1ccc(CCNc2nc(NCCCOc3ccccc3-c3cccc(C(F)(F)F)c3)nc(N3CCNCC3)n2)cc1 | 4.36% | 4.82% | 5.07%
O=C(/C=C/c1ccc(Cl)c(Cl)c1)NCCC(CN1CCC(c2c[nH]c3ccccc23)CC1)c1ccccc1 (stereo not given) | 2.74% | 2.22% | 0.88%
CNC(=O)c1cnc(Nc2ccc(OCC(O)CN(C)C)cc2)nc1Nc1cccc(OC)c1 (stereo not given) | 3.9% | -2.08% | 4.47%
NC1=Nc2ccc(Cl)cc2C1(O)c1ccccc1 (stereo not given) | 1.25% | 1.33% | 0.97%
CC(CN(C)C)C(=O)Nc1cccc(-c2ccc(-c3nc4cc(F)ccc4[nH]3)cc2)c1 (stereo not given) | -1.76% | -3.5% | -0.1%
CCOc1ccc(C2CCN(CCCCNC(=O)c3ccc(NC(=O)c4ccc(Cl)cc4)cc3)CC2)c(OCC)c1 | 4.52% | 3.34% | 2.91%
Fc1ccc(NC(=S)NCCc2ccccc2)cc1 | 0.73% | -2.25% | 0.04%
CCOc1ccccc1C(=O)N1CCc2cc3nccc(N4CCN5CCC[C@H]5C4)c3cc21 | -0.64% | -0.67% | -0.44%
Cc1nnc2c(NC(=O)NC3CCCC3)cc3cc(-c4ccc(CN(C)C)cc4)ccc3n12 | 0.94% | 1.31% | 0.22%
CC(C)(CNCc1ccc(Cl)c(Cl)c1)c1nc(-c2ccc(Cl)c(O)c2)c(-c2ccncc2)[nH]1 | 0.8% | 3.02% | 4.37%
Cc1cccc2nc(-c3cccc(-c4ccc(NC(=O)COc5ccccc5C(N)=O)cc4)c3)[nH]c12 | 4.4% | 4.11% | 5.02%
CCOc1cc2ncnc(Nc3ccc(OCc4ccccc4F)c(Cl)c3)c2cc1OCC | -0.1% | 2.22% | 0.76%
O=C(Nc1ccc(Oc2ccccc2)cc1)N(Cc1ccc(-c2cccc(CN3CCNCC3)c2)cc1)C1CCN(Cc2ccccc2)CC1 | 3.46% | 3.12% | 3.01%
COc1ccc(-c2nc3c4ccccc4c4ccc(I)cc4c3[nH]2)cc1 | 5.22% | 2.48% | 2.32%
Cc1ccccc1C1CCN(C2CCC(NC(=O)c3ccc(-c4ccccc4)s3)CC2)CC1 (stereo not given) | 1.32% | 0.48% | 0.02%
O=C(NCCN1CCCC1)c1cccc(-c2ccc(-c3nc4cc(F)ccc4[nH]3)cc2)c1 | -0.09% | -0.39% | -1.28%
CN1CCN(c2cccc(Nc3nccc(NCC(O)c4ccccc4)n3)c2)CC1 (stereo not given) | 1.83% | 1.6% | 0.06%

Compound | inhibition [1] | inhibition [2] | inhibition [3]
COc1cc(Nc2ccnc3cc(-c4nccs4)ccc23)ccc1OCCCc1nc2ccccc2[nH]1 | 3.6% | 4.2% | 4.89%
CCOc1cc(C(=O)N[C@@H](Cc2ccccc2)[C@H](O)CNCc2cc(OC)cc(OC)c2)cc(N2CCCCS2(=O)=O)c1 | 0.3% | -0.68% | -1.52%
Nc1cc(-c2cccc(Cl)c2)nn1-c1ccnc2cc(Cl)ccc12 | -0.77% | -0.13% | -4.37%
C#CC(C)(CO)N1CCCC1 (stereo not given) | 1.89% | 4.77% | 1.64%
CCOc1ccc(-c2noc(-c3c[nH]c4ccccc4c3=O)n2)cc1 | 1.69% | -0.34% | 2.82%
CCCCCCCc1ccc(-c2c(C)[nH]c(C)c(Cl)c2=O)cn1 | 0.84% | 1.55% | 0.07%
Cc1cc(Nc2ccc(C)c(C)c2)n2nc(C)nc2n1 | 5.08% | 5.03% | 5.46%
COc1ccc2[nH]c(C(=O)Nc3cccc(-c4ccc(CN(C)C)cc4)c3)cc2c1 | 3.16% | 1.78% | -0.5%
CC(C)N1CCN(C(CN2CCN(CCCOc3ccccc3-c3ccccc3)CC2)c2ccc(F)cc2)CC1 (stereo not given) | 6.32% | 5.02% | 5.95%
N#Cc1ccc(N2CCN(Cc3ccc(-c4ccc(-c5nc6cc(C(F)(F)F)ccc6[nH]5)s4)cc3)CC2)nc1 | 2.33% | 1.76% | 0.96%
COc1ccc(CN2CCC(NCc3cccc([N+](=O)[O-])c3)CC2)cc1 | 5.28% | 7.16% | 6.36%
COc1ccc2nccc([C@@H](O)CN3CCC(NCc4ccc5c(c4)NC(=O)C(C)S5)CC3)c2c1 (stereo not given in full) | 12.2% | 1.99% | 4.38%
COc1cccc(CCNCCCCCCNCCc2ccc(Cl)cc2)c1 | 2.26% | 2.74% | 2.55%
CC(C)CCn1c(Sc2ccc(C#N)c([N+](=O)[O-])c2)nnc1-c1cccc(Cl)c1 | 9.63% | 9.97% | 8.26%
CC[C@H](C)CNC(=O)c1cncc(-c2ccc(CNCCOc3ccccc3)cc2)c1 | 1.83% | 2.11% | 1.09%
CC(=O)Nc1nc(C(=O)Nc2ccc(-c3ccc(-c4nc5cccc(C)c5[nH]4)cc3)cc2)cs1 | 10.7% | 9.18% | 6.38%
O=C(Nc1ccc(C(=O)N(Cc2ccc3c(c2)OCO3)C2CCCC2)cc1)c1cccs1 | 1.03% | 0.69% | -2.85%
Oc1cccc(CCNCCCCCCNCCc2ccc(Cl)cc2)c1 | 2.27% | 2.44% | 2.3%
Cc1nnsc1C(=O)Nc1ccc(-c2ccc(-c3nc4ccccc4[nH]3)s2)cc1 | 4.65% | 1.4% | 1.47%
COc1cccc(C2C(C(=O)Nc3ccccc3)=C(C)N=c3sc(=Cc4ccc(O)cc4)c(=O)n32)c1 (stereo not given) | 19.2% | 27.8% | 16.8%
CC(C)C(=O)NC(c1ccc(N(C)C)cc1)c1cc(Cl)c2cccnc2c1O (stereo not given) | 3.89% | 4.2% | 1.29%
Cc1cnc(NC(=O)c2cn(-c3ccccc3)nc2-c2cccs2)s1 | 14.6% | 13.2% | 13.9%
COc1ccc(CNC2CCN(C)CC2)cc1-c1ccc(OC)c(S(=O)(=O)NCc2ccccc2)c1 | 1.01% | 1.62% | 0.01%
CN(C)Cc1cccc(-c2ccc(NC(=O)c3ccc4c(=O)n(C5CCCCC5)cnc4c3)cc2)c1 | 76% | 80.4% | 79.8%
CN1CCN(C(C(=O)NCc2cc(Cl)cc(Cl)c2)c2ccccc2-c2ccsc2)CC1 (stereo not given) | 4.67% | 5.51% | 4.6%
O=C(NCCCNc1ccc2ccccc2n1)c1cc2c(Cl)cc(Cl)cc2[nH]1 | 0.34% | -0.36% | 2.17%
c1ccc(CN2CCC(NCc3ccc(-c4ccc(CNC5CCCC5)cc4)cc3)CC2)cc1 | 1.73% | 1.09% | 0.48%
